# Data from the OligoGym collection.
# Legend:
# Test in all cases: pooled miR-30 sensor sort-seq; sequence = guide strand
# Conditions in all cases: shRNA
# [1] = molecular target: CTBP2
# [2] = molecular target: CT47A1
# [3] = molecular target: CYLC1
# [4] = molecular target: DCPS
# [5] = molecular target: DHPS
# [6] = molecular target: DHCR7
# [7] = molecular target: DHX35
# [8] = molecular target: DMRTC2
# [9] = molecular target: DMKN
# [10] = molecular target: DMRT3
# [11] = molecular target: DMXL1
# Further: reference of the scale not given here.
sequence,measurement,setting,value
ACAAATTCTGTCCAATCGCTGT,sensor-assay potency score (higher = more potent),[1],-0.83
TTCTTCACCTTGTTTTCTGCAT,sensor-assay potency score (higher = more potent),[2],-0.231
TTTCTTGTCATCTTTCTTGACA,sensor-assay potency score (higher = more potent),[3],-0.649
TATCTTTTTGTGAACAATTTTT,sensor-assay potency score (higher = more potent),[3],-1.47
ATTCCTGTAGTCATCTCCCGTC,sensor-assay potency score (higher = more potent),[4],-0.108
TCTTCATCCTGTGACAGTGGTT,sensor-assay potency score (higher = more potent),[5],-0.839
TTCCAGCTTCTTCTCGATCATG,sensor-assay potency score (higher = more potent),[5],-1.22
TACAGAAGCACCTGGAAGGTGA,sensor-assay potency score (higher = more potent),[6],0.0614
TTTCCGATCCTATTGATCCCGT,sensor-assay potency score (higher = more potent),[5],-0.549
TTAAACTCGATGCCCATCATGT,sensor-assay potency score (higher = more potent),[6],-0.575
TGAGGTTGGATGTATATCCCAG,sensor-assay potency score (higher = more potent),[5],-0.155
TATCCCAGGAAAATGGTGCAGC,sensor-assay potency score (higher = more potent),[5],-0.649
TCGGGCGGCAACGTCGAGCTGT,sensor-assay potency score (higher = more potent),[5],-0.875
TCGAGCTGTGCTTTAGCACGGC,sensor-assay potency score (higher = more potent),[5],-0.48
TGAATTTGCAGTCTCTGGCGCT,sensor-assay potency score (higher = more potent),[6],0.0615
TTCTTCTCGATCATGGCATTGA,sensor-assay potency score (higher = more potent),[5],-0.43
TGATGTAAACAGCGTAGTCGGC,sensor-assay potency score (higher = more potent),[5],-0.353
TAGATGATGTAGAAGTAGGGCA,sensor-assay potency score (higher = more potent),[6],0.47
TAGATAAAAGATATCCACCGGA,sensor-assay potency score (higher = more potent),[7],-0.104
TACGTCCACCATGTTGTGCTGC,sensor-assay potency score (higher = more potent),[5],-0.635
TTGTAAAAGAAATTGCCTGTGA,sensor-assay potency score (higher = more potent),[6],0.127
TAGCTGACCAAAAAGTAGGGGA,sensor-assay potency score (higher = more potent),[5],0.0141
TAAACAGCGTAGTCGGCCCCGT,sensor-assay potency score (higher = more potent),[5],-0.782
TTGCAGTCTCTGGCGCTGGTGG,sensor-assay potency score (higher = more potent),[6],-0.837
TTGGTTGCTTGGAAGCCGGTGG,sensor-assay potency score (higher = more potent),[5],-0.209
TAGACTGAGGCAACTTGTCAAA,sensor-assay potency score (higher = more potent),[7],-1.05
TAGGAATGGAAGAAGATCATGT,sensor-assay potency score (higher = more potent),[5],0.621
TAATACACGGACTCTGGGTTGT,sensor-assay potency score (higher = more potent),[5],-0.152
ATGGTCTTCAGGTACCAGGTTT,sensor-assay potency score (higher = more potent),[6],-0.879
AAAGGTTTCAGCCACAAGCAGG,sensor-assay potency score (higher = more potent),[5],-1.41
TTGATGTAAACAGCGTAGTCGG,sensor-assay potency score (higher = more potent),[5],-0.879
TACTTGTTCACAACCCCTGCAG,sensor-assay potency score (higher = more potent),[6],-0.0403
ATTGACTTGCTGTACAGCGCGC,sensor-assay potency score (higher = more potent),[5],-0.633
TTGACTTGCTGTACAGCGCGCC,sensor-assay potency score (higher = more potent),[5],0.283
TTGTGCTGCACAAGGTAGCGAA,sensor-assay potency score (higher = more potent),[5],-0.894
TTGAAACTTGACAAGAAGCTTT,sensor-assay potency score (higher = more potent),[7],0.0953
TTCTGCTCCATCACCATCTGGT,sensor-assay potency score (higher = more potent),[5],0.0359
TTGGCTTTGGGAATGTTGGGTT,sensor-assay potency score (higher = more potent),[6],0.501
TATTGATCCCGTTCTCCCGGAG,sensor-assay potency score (higher = more potent),[5],-0.362
TAGTTGTAAAAGAAATTGCCTG,sensor-assay potency score (higher = more potent),[6],-0.825
TAGAATGAAACCTCGCTGCATT,sensor-assay potency score (higher = more potent),[7],-0.528
TTGTAAACAACCGTTGTCCCAG,sensor-assay potency score (higher = more potent),[7],-0.562
TGTGTTGATGTAAACAGCGTAG,sensor-assay potency score (higher = more potent),[5],-0.876
TAACACAAAACAGCGCACGAGT,sensor-assay potency score (higher = more potent),[7],-0.967
TTGCTGTACAGCGCGCCCGAAG,sensor-assay potency score (higher = more potent),[5],-1.67
ATTTGTGACACTCGCAAGCCTG,sensor-assay potency score (higher = more potent),[8],-0.869
TATGCAGAGCAACAGAGGGGGC,sensor-assay potency score (higher = more potent),[8],-1.35
TTCTGAAGTGGTTGGGAGCTTT,sensor-assay potency score (higher = more potent),[8],-0.576
TAGCTGAAGAGGGTCTGGGGTG,sensor-assay potency score (higher = more potent),[8],-1.25
TTCTGTTTGAAATCCTCCCAGA,sensor-assay potency score (higher = more potent),[9],-0.45
TCAGTACTGGGTGAGATCCTGG,sensor-assay potency score (higher = more potent),[8],-0.163
TTACTCTTTGCCACATCTGGGG,sensor-assay potency score (higher = more potent),[10],-0.22
TAAGTTAAAAGCATTGTGCATT,sensor-assay potency score (higher = more potent),[11],-0.306
TTGACTGCTTTCACATTTGTTT,sensor-assay potency score (higher = more potent),[11],-0.678
TTGTCTCTGAAAACTGTCCAAG,sensor-assay potency score (higher = more potent),[10],-0.806
TTTTTTAACACTTCAAGCGGCG,sensor-assay potency score (higher = more potent),[10],-0.226
TATCAGAGTTGAGTGTGTGCGG,sensor-assay potency score (higher = more potent),[8],-0.137
TGACTGAGTACTTCCCACCATA,sensor-assay potency score (higher = more potent),[9],-1.25
ATATGCAGAGCAACAGAGGGGG,sensor-assay potency score (higher = more potent),[8],-0.319
TTTGTGACACTCGCAAGCCTGG,sensor-assay potency score (higher = more potent),[8],-0.968
